Assay results from PubChem BioAssay AID1159580 (chemical genetic matrix, 2015).
“And” between values parts separate entries of the source, which are not always exact repeats. Identical values can stand only once. About 2,000 (36%) of roughly 5,500 compounds were called active. About 18% were inconclusive and are not listed. Rule as the data show it: active = normalized growth mostly below about 0.91 (no sharp cut-off); inconclusive = no clear call, values can overlap the other calls; inactive = mostly above about 0.92. The list shows a part of the results.

Experiment: chemical genetic growth profiling, strain panel (AID 1159580);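 also: tested at 20 µM; growth read once vehicle control cultures reached saturation at 30 °C; 1 = growth at the plate median or of vehicle wells; lower values mean less growth of the strain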
Settings: S. cerevisiae deletion strains, growth OD

Measured: normalized growth

O=C1CCCN1CC#CCN1CCCC1
inactive: locus YAL013W, strain DEP1, active compounds read low 1.02 and 1.01 | locus YAL021C, strain ccr4, active compounds read low 1.01 | locus YAL026C, strain drs2, active compounds read low 1.03 | locus YAL030W, strain snc1, active compounds read low 1.02 | locus YAL040C, strain CLN3, active compounds read low 1.01 | locus YBL061C, strain skt5, active compounds read low 1.02 | locus YBR009C, strain hhf1, active compounds read low 1.01 | locus YBR021W, strain FUR4, active compounds read low 0.985 and 1.01 | locus YBR023C, strain chs3, active compounds read low 1.02 | locus YBR171W, strain sec66, active compounds read low 1.02 | locus YBR229C, strain ROT2, active compounds read low 1 and 1.01 | locus YBR231C, strain swc5, active compounds read low 1.03 | locus YBR279W, strain paf1, active compounds read low 1.01 | locus YCL011C, strain gbp2, active compounds read low 1.02 | locus YCL016C, strain dcc1, active compounds read low 1.02 | locus YCL029C, strain bik1, active compounds read low 1.01 and 1.02 | locus YCL061C, strain MRC1 (second series), active compounds read low 1 | locus YCL069W, strain vba3, active compounds read low 1.02 | locus YCR088W, strain abp1, active compounds read low 1.03 | locus YDL005C, strain med2, active compounds read low 1.03 | locus YDL035C, strain GPR1, active compounds read low 1 and 1.03 | locus YDL040C, strain nat1, active compounds read low 1.01 | locus YDL074C, strain BRE1, active compounds read low 0.994 and 1.02 | locus YDL101C, strain DUN1, active compounds read low 0.997 and 1.01 | locus YDL134C, strain PPH21, active compounds read low 1.01 | locus YDL185W, strain tfp1, active compounds read low 1.03 and 1.01 | locus YDL192W, strain arf1, active compounds read low 1.01 and 1.02 | locus YDR001C, strain nth1, active compounds read low 1.02 | locus YDR069C, strain doa4, active compounds read low 1.03 | locus YDR101C, strain arx1, active compounds read low 0.979 and 1.01 | locus YDR137W, strain rgp1, active compounds read low 1.03 | locus YDR150W, strain NUM1, active compounds read low 1.01 and 1 and 1.02 | locus YDR159W, strain sac3, active compounds read low 0.999 | locus YDR162C, strain NBP2, active compounds read low 1.02 and 1.01 | locus YDR195W, strain ref2 1.02 | locus YDR297W, strain sur2, active compounds read low 1.02 | locus YDR318W, strain mcm21, active compounds read low 1.01 and 1.02 | locus YDR334W, strain swr1, active compounds read low 1.02 | locus YDR335W, strain msn5, active compounds read low 1.02 | locus YDR363W, strain ESC2, active compounds read low 1.01 | locus YDR388W, active compounds read low 1.01 | locus YDR392W, strain spt3, active compounds read low 1.01 | locus YDR502C, strain sam2, active compounds read low 1.02 and 1.01 | locus YEL003W, strain gim4, active compounds read low 1.02 | locus YEL037C, strain rad23, active compounds read low 1.02 | locus YEL061C, strain CIN8 (second series), active compounds read low 1.02 | locus YEL061C, strain CIN8, active compounds read low 1 | locus YER002W, strain NOP16, active compounds read low 0.985 | locus YER015W, strain faa2, active compounds read low 1.02 | locus YER016W, strain bim1, active compounds read low 1.01 | locus YER110C, active compounds read low 1.02 | locus YER111C, strain swi4, active compounds read low 1.03 | locus YER155C, strain BEM2 (second series), active compounds read low 1.03 | locus YER155C, strain BEM2, active compounds read low 0.994 and 1.01 | locus YER167W, strain BCK2, active compounds read low 1 and 1.02 | locus YFR010W, strain ubp6, active compounds read low 1.03 | locus YGL078C, strain dbp3, active compounds read low 1.02 and 0.999 | locus YGL086W, strain mad1, active compounds read low 0.999 and 1.03 | locus YGL167C, strain pmr1, active compounds read low 1.01 | locus YGL173C, strain kem1, active compounds read low 1.01 | locus YGL227W, strain vid30, active compounds read low 1.02 | locus YGL240W, strain doc1, active compounds read low 1.02 | locus YGL248W, strain PDE1, active compounds read low 1.02 and 1.01 | locus YGL253W, strain hxk2, active compounds read low 1.02 | locus YGR078C, strain PAC10, active compounds read low 1 and 0.996 and 1.01 | locus YGR135W, strain pre9, active compounds read low 1.04 and 0.991 | locus YGR229C, strain SMI1, active compounds read low 1 | locus YGR252W, strain gcn5, active compounds read low 1.1 and 1.03 | locus YHR013C, strain ard1, active compounds read low 1.04 | locus YHR027C, strain rpn1, active compounds read low 1.02 | locus YHR030C, strain SLT2, active compounds read low 1.01 and 1.02 | locus YHR079C, strain IRE1 (second series), active compounds read low 1.01 and 1.02 | locus YHR079C, strain IRE1, active compounds read low 1.02 | locus YHR094C, strain hxt1, active compounds read low 1.01 | locus YHR129C, strain ARP1, active compounds read low 1 | locus YHR142W, strain chs7, active compounds read low 1.05 | locus YHR200W, strain rpn10, active compounds read low 1.01 and 1.02 | locus YIL066C, strain RNR3, active compounds read low 1.02 and 1.03 | locus YIL073C, strain SPO22, active compounds read low 1.06 and 1.1 | locus YIL125W, strain kgd1, active compounds read low 1 and 1.01 | locus YIR030C, strain dcg1, active compounds read low 1.01 and 1.02 | locus YJL092W, strain hpr5, active compounds read low 1.01 | locus YJL095W, strain BCK1 (second series), active compounds read low 1.02 | locus YJL095W, strain BCK1, active compounds read low 1 and 1.03 and 0.996 | locus YJL115W, strain asf1, active compounds read low 1.04 | locus YJL129C, strain trk1, active compounds read low 1.04 | locus YJL134W, strain LCB3, active compounds read low 1.01 | locus YJL154C, strain vps35, active compounds read low 1.01 | locus YJL164C, strain tpk1, active compounds read low 1.02 | locus YJL166W, strain qcr8, active compounds read low 1.02 | locus YJL168C, strain set2, active compounds read low 1 and 1.02 | locus YJL187C, strain SWE1 (second series), active compounds read low 0.999 and 1 | locus YJL187C, strain SWE1, active compounds read low 1.02 | locus YJR043C, strain POL32, active compounds read low 1 and 1.02 | locus YJR066W, strain TOR1, active compounds read low 0.971
